Hit rate of the full screen: of about 220,000 compounds, about 370 (0.17%) were called active. The entries come from a sample that favours actives as a whole. Unmarked numbers belong to inactive results.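 How the source made its calls: active means inhibition above the mean inhibition of all tested compounds plus 3 SD, set separately per screening campaign (cut at about 2.9% in these data); inactive means the rest.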

The target in this test is Eukaryotic translation initiation factor 2-alpha kinase 3 (Homo sapiens) (UniProt Q9NZJ5). In words: SEAP translation reporter rise after PERK-DD activation – CHO PERK-DD cells, SEAP luminescence, HTS, PERK inhibitor project, primary screen (AID 1416).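 Further: PERK kinase domain activated by AP20187 dimerizer at 100 nM; 0% = DMSO with dimerizer and 100% = rapamycin at 8.4 µM.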 The settings on record: CHO PERK-DD fusion, at 5.6 µM, hits give high values.
Sequence of Eukaryotic translation initiation factor 2-alpha kinase 3 (Homo sapiens) (Q9NZJ5 whole entry, looked up, the tested form may be a part): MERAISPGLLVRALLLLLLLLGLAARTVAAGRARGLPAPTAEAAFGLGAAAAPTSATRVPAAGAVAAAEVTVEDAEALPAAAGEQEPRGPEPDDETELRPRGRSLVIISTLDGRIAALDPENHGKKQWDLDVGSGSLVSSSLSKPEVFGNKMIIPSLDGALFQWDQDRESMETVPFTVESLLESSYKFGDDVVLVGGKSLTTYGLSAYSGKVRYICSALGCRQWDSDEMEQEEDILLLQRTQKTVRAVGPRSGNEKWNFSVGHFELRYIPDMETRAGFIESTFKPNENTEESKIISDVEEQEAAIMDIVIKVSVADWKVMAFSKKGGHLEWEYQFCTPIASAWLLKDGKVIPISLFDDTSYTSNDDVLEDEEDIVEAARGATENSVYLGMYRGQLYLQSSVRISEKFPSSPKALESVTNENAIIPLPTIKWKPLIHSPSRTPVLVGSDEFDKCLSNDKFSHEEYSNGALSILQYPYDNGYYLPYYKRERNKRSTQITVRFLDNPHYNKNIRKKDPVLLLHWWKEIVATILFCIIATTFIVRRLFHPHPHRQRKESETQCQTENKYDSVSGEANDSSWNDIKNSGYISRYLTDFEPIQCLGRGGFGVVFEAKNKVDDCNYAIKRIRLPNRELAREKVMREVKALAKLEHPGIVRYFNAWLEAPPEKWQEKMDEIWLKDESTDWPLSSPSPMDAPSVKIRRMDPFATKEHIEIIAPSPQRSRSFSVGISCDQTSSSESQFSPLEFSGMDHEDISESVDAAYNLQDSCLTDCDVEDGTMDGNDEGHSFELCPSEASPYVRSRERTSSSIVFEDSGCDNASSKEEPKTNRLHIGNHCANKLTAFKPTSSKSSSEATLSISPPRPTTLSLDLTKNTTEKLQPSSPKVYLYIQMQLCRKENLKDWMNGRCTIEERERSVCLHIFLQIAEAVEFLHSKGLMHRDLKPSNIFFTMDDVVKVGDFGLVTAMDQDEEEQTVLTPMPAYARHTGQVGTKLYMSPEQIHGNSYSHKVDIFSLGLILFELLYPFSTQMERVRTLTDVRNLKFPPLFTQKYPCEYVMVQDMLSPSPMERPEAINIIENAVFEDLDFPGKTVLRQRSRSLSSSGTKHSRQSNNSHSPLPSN
The inhibition is the change of the read-out against control, counted positive when it falls. As for `Cc1cc(S(=O)(=O)NC2CCCCC2)ccc1OCC(=O)NCc1cccnc1`, the inhibition was 0.23%.

Regarding `O=C(CN1CCc2ccccc21)NC(c1ccccc1)c1ccccc1`, the inhibition is -0.59%.

With `CCn1nc(C)c(CN2CCN(Cc3ccc(OC)c(C)c3C)C(CCO)C2)c1C` (configuration not stated), the inhibition was -0.31%.

For `CCOc1ccc(CCNC(=O)C(CC)n2nc(C)n3c(cc4sccc43)c2=O)cc1OCC` (configuration not stated), the inhibition is -0.56%.

Take `O=c1[nH][nH]c(=O)c2cc(N3CCCC3)ccc12`: the inhibition is 0.69%.

Take `Cc1cccc(C)c1NC(=S)N(Cc1cccnc1)Cc1ccccc1Cl`: the inhibition was -0.05%.

For `CN(C)S(=O)(=O)N1CCN(c2ccc([N+](=O)[O-])cc2)CC1`, the inhibition was 0.53%.

Turning to `COc1ccc(C2c3c(C)nn(-c4ccccc4)c3NC(=O)N2c2ccccc2)cc1` (configuration not stated), the inhibition is -0.38%.

With `CCC1(C)Cc2c(sc3nc(SC)[nH]c(=O)c23)CO1` (configuration not stated), the inhibition was -0.25%.

In the case of `O=C(O)CCCC(=O)Nc1ccccc1-n1ccnc1`, the inhibition was 3.15% (active).

As for `Cc1cc(/C=N/NC(=O)CC2(C)OCCO2)c(C)n1-c1ccc(Cl)c(Cl)c1`, the inhibition was -0.35%.

As for `O=C(Nc1ccc(Cl)cc1)OCc1cc(-c2ccccc2)on1`, the inhibition was 0.13%.

On to `COc1cc(NS(=O)(=O)c2ccc(NC(=O)CN3C(=O)c4ccccc4C3=O)cc2)ncn1`, for which the inhibition is 2.32%.

With `Cc1c(C(=O)N(Cc2ccccc2)Cc2cccnc2)cnn1-c1ccc(F)cc1`, the inhibition was -0.72%.

Consider `O=C(CCNc1n[nH]c(=O)[nH]c1=O)N/N=C\c1ccc(Br)cc1`, for which the inhibition is 1.9%.

Turning to `O=C1c2ccccc2C(=O)c2c1cccc2N1CCN(CCO)CC1`, the inhibition was -0.7%.

Turning to `Cc1ccc(Cl)c(NC(=O)CN(C)CC(=O)Nc2ccc(F)c(F)c2F)c1Cl`, the inhibition was 0.24%.

`CC(C)CNC(=O)CC(NCC(C)C)C(=O)O` (configuration not stated): the inhibition was 0.39%.

On to `O=C(NC(=O)c1cc(OCC(F)(F)F)ccc1OCC(F)(F)F)Nc1ccccc1`, for which the inhibition is 0.87%.

For the molecule `Cc1cc(NC(=O)/C=C/C(=O)N(c2ccccc2C)C(C(=O)NC2CCCC2)c2ccc(F)cc2)no1` (configuration not stated), the inhibition is 2.4%.

Take `CCc1cc(C(N)=O)c(NC(=O)c2ccc(OC)cc2)s1`: the inhibition is 0.45%.

Take `O=C(C1CCCN1S(=O)(=O)c1ccc(Br)cc1)N1CCOCC1` (configuration not stated): the inhibition is 1.24%.

In the case of `Cc1cc(-c2n[nH]c(=S)n2-c2ccc(C)c(C)c2)no1`, the inhibition was 3.32% (active).

Turning to `Cc1ccc(Oc2cnn(-c3ccccc3)c(=O)c2Br)cc1`, the inhibition is 2.99% (active).

In the case of `Cc1cnc(NC(=O)CSc2nnc(C)s2)s1`, the inhibition was 1.08%.

As to `NC(=O)c1ccc(N2CCOCC2)nc1`, the inhibition is 2.55%.

Consider `Cn1nccc1NC(=O)Nc1ccc(OC(F)(F)F)cc1`, for which the inhibition is 4.03% (active).

Take `CC(=O)c1cc2c(cc1N)OCO2`: the inhibition was 4.03% (active).

As for `COc1ccc(C(F)(F)F)cc1N/C=C\c1nnnn1-c1ccc(C)cc1`, the inhibition is 1.24%.

As to `Cc1cccc(N2CCN(c3ccc(NC(=O)/C=C\C(=O)O)cc3)CC2)c1`, the inhibition is 0.1%.

On to `CC(C)C[C@H](NC(=O)NCCc1ccc(Cl)cc1)C(=O)O`, for which the inhibition was 3.16% (active).

As to `CC(=O)c1cc2c(cc1NC(=O)CN1CCCCCC1)OCO2`, the inhibition was -1.22%.
